Data as given in PubChem BioAssay AID651965 (National Center for Advancing Translational Sciences (NCATS), 2013).
Screen size: about 340,000 compounds; about 6,400 (1.9%) were called active. Not shown: some 4% with an inconclusive outcome. Calls follow the shape of the dose curve; as a rule, active = well fitted falling curve with a large enough effect; inconclusive = small, poorly fitted or top-dose-only effect; inactive = no such curve, though single readings can be large or run the other way. This excerpt belongs to a sample that is enriched for actives.

Target: ATP-dependent Clp protease proteolytic subunit (Bacillus subtilis (strain 168)) (UniProt P80244)
Sequence (P80244 whole entry, looked up): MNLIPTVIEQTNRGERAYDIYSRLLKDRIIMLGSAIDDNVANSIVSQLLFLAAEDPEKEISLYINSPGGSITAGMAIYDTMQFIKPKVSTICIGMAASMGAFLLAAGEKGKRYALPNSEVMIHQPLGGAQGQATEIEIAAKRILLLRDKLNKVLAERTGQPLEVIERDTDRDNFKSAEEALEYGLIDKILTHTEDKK
Test: qHTS Assay for Activators of ClpP; also: the source files actives as falling curves though it sought activators and does not explain the sign; nearly all actives have a fitted effect of over 65% in size
Conditions: purified B. subtilis ClpP, FRET peptide cleavage, 20 min; series mostly up to 57.5 µM
In short: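 FRET quenching reversal measured ClpP activation: 10 microg/mL B. subtilis ClpP at pH 8 with the FRET-FV decapeptide, read at 430 nm after 320 nm excitation. The 20-min minus 0-min signal was scaled between DMSO/no-enzyme wells and ADEP (5.8 microM final).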
Potency is read from the fitted curve at half-maximal effect.

Potency, inactive:
Cc1ccc(NC(=O)CN(C)C(=O)COC(=O)c2nccnc2N)cc1
COc1ccc(CCNC(=O)c2c(C)nn(-c3ccccc3)c2Cl)cc1
CC1=C(C(=O)Nc2cccc(C(=O)NCC(C)c3ccccc3)c2)SCCO1 (stereo unspecified)
CN(C)c1cc[n+](Cc2ccccc2)cc1
CCCc1ccc(S(=O)(=O)N2CCN(C(=O)c3cc(C)on3)CC2)cc1
CC1(C(=O)Nc2ccc3c(c2)OCCO3)CN(S(C)(=O)=O)CC(=O)N1Cc1cccc(F)c1 (stereo unspecified)
O=C(NCc1ccccc1Cl)c1csc([C@@H]2O[C@H](CO)[C@@H](O)[C@H]2O)n1
Cc1ccc([C@@H]2CC(=O)[C@@H]3CN(S(=O)(=O)c4ccc(C)cc4)[C@H](c4ccccc4F)C[C@@H]3N2S(=O)(=O)c2ccc(Cl)cc2)cc1
O=C(Nc1ccc(-c2nc3cc(NC(=O)c4ccccc4Cl)ccc3o2)cc1)c1ccccc1Cl
CC(C)CCOc1ccc(C(=O)Nc2cc(S(=O)(=O)N3CCOCC3)ccc2N2CCOCC2)cc1
CC1(Oc2ccc(Cl)cc2)CCN(Cc2csc3ccccc23)C1 (stereo unspecified)
COc1ccc(NC(=O)c2ccco2)cc1NC(=O)COc1ccc(C)c(C)c1
CCCCCc1c(Cc2ccccc2)ncn1CCc1ccccc1OC
COCCNc1nc(NCc2ccc(NC(C)=O)cc2)c2sccc2n1
O=C1C(Sc2cccc(F)c2)=C[C@@]2(O)CC[C@@H](O)[C@]1(Sc1cccc(F)c1)[C@H]2O
CCC1(CC)Cc2ccccc2-c2nc3ccccc3c(=O)n21
CS(=O)(=O)N1CCCCC1c1cc(C(=O)NCc2ccccc2)no1 (stereo unspecified)
Cc1nc2c(c(C)nn2-c2ccccc2)c(C)c1C
COc1ccc(CN(Cc2ccccc2)C(=O)c2ccc(O)cc2)cc1COc1ccc(NC(C)=O)cc1
CC(c1ccco1)N(C(=O)c1ccc(S(=O)(=O)N2CCCCC2)cc1)c1ccccn1 (stereo unspecified)
O=C(Nc1cccc(C(=O)O)c1)/C(=C\c1ccccc1)NC(=O)c1ccc(Br)o1
COc1ccc(NC(=O)C2(C)Cc3c(-c4ccc(C(N)=O)cc4)ccnc3O2)cc1 (stereo unspecified)
COc1ccc(CCn2c3c(c(=O)[nH]c2=S)CN(C(C)C)CN3)cc1OC
OC(c1ccccc1)(c1ccccc1)C1CCN(CCCOc2ccccc2)CC1
Cc1cc(NC(=O)CCN2CCN(Cc3ccccc3)CC2)ccc1Br
O=S1(=O)CC(N2CCSCC2)CN1Cc1cn(Cc2cccc(Cl)c2)nn1 (stereo unspecified)
Cc1c(-c2cccc(NC(=O)C(C)(C)C)c2)nc2ncccn12
CCOC(=O)c1cnc(COc2ccccc2Cl)[nH]c1=O
CC(C)(O)C1=C[N+](=O)CC=C1
CCOP(=O)(OCC)C(Cc1ccccc1)N=C(c1ccccc1)c1ccccc1 (stereo unspecified)
Cc1cccc(C(=O)Nc2ccc3c(c2)C(=O)N(CC(C)C)C3=O)c1
CNc1cncc(-c2ccc(NS(C)(=O)=O)cc2)n1
CCOC(=O)c1[nH]c2ccc(C)cc2c1N=C(C)N(C)C
CC1(C(=O)Nc2ccc3c(c2)OCCO3)CCN1C(=O)Cc1cc(F)ccc1F (stereo unspecified)
O=C(c1ccc(Cl)cc1)n1cnc2ccccc21
O=C(NCc1ccccn1)[C@@H]1CCCN1C(=O)[C@@H]1CCCN1C(=O)c1ccccc1
Cc1nccn1-c1ccc(NC(=O)[C@H]2O[C@@H](n3cnc4c(N)ncnc43)[C@H](O)[C@@H]2O)cc1
CCC(O)CNc1nc(-n2nc(C)cc2C)nc2sc3c(c12)CC(C)(C)OC3 (stereo unspecified)
CCN1C(=O)[C@H]2[C@@H](c3ccc(-c4ccc(F)cc4)cc3)N[C@@](Cc3ccccc3)(C(=O)OC)[C@H]2C1=O
COc1ccc(NC(=O)CCCOc2ccc(C(C)=O)cc2)cc1S(=O)(=O)N1CCCCC1
O=C(NCc1ccc2c(c1)OCO2)c1cc(F)c(F)cc1Cl
Cc1c(C(=O)CN2CCOCC2)[nH]c2ccccc12
COc1ccc(Cn2c(C)c(C)c(C#N)c2NC(=O)Nc2ccc(F)cc2)cc1
COc1cccc(CN2CCC(C(=O)NC(c3ccc4c(c3)OCO4)c3ccccn3)CC2)c1 (stereo unspecified)
C/C(CC(=O)Nc1ccc(N(C)C)cc1)=N\NC(=O)c1ccccc1F
O=C(Cn1nc(C(F)(F)F)c2c1CCCC2)Nc1ccc(Cl)cc1
CC1(C)OC(=O)C2=C(C[C@@H](C3CCCC3)O[C@@H]2c2ccc(Cl)cc2)O1
CC(C)Oc1ccc(CN2CCC2(C)C(=O)NCc2ccc(C(F)(F)F)cc2)cc1 (stereo unspecified)
CN1CCCN(S(=O)(=O)c2ccc3c(c2)OCCO3)CC1
CCN(CC)c1ccc(/C=C/c2c(C)cnc3ccc(C)cc23)cc1
CC1(C)OC(=O)C2=C(C[C@@H](C3CC3)O[C@H]2CCc2cccc(Cl)c2)O1
O=C(CSc1nnc(-c2ccc(NS(=O)(=O)c3ccccc3)cc2)o1)NCC1CCCO1 (stereo unspecified)
COC(=O)C1=CN(c2c(C)cc(C)cc2C)C(N)=C(C#N)C1c1cccc(F)c1 (stereo unspecified)
COc1ccc(C(=O)NCC2CCCO2)cc1S(=O)(=O)NCc1ccc(Cl)cc1 (stereo unspecified)
OC(Cc1ccc2ccccc2n1)c1ccc(Cl)c(Cl)c1 (stereo unspecified)
N#CCCN(C(=O)Nc1ccc(Cl)c(Cl)c1)C1CCCCC1
CC(C)c1ccc(Cn2c(COc3ccccc3)nc3ccccc32)cc1
O=C1NC[C@H](CCCCN2C[C@H](Cc3ccc(O)cc3)N(CC3CCCCC3)C(=O)C2=O)N(CCc2ccccc2)C1=O
OC(c1ccc(Cl)cc1)c1ncc(-c2ccc(Cl)cc2)[nH]1 (stereo unspecified)
COc1cccc(C(=O)c2cc3ccc(O)cc3oc2=O)c1
CN(CCOc1ccccc1)C(=O)c1cc(-c2ccco2)nc2ccccc12
CCN(Cc1ccccc1)C(=O)c1cn(-c2cccc(OC)c2)c(=O)c2ccccc12
CC(C)(C)c1cc(C(=O)NCc2cccnc2)ccn1
CC1(C)CC(=O)c2cc(C(=O)NCc3ccccc3)c(=O)[nH]c2C1
COC(=O)Cn1c2ccc(C)cc2c2nc(C)sc21
O=C(Nc1cccc(OCC(=O)N2CCOCC2)c1)C1CCCCC1
CCc1ccccc1NC(=O)CN1CCN(C(=O)c2cc(C3CC3)nn2-c2ccccc2)CC1
CCNC(=O)C1CCCN(C(=O)c2ccc(OC)cc2OC)CC1 (stereo unspecified)
Cc1ccc2[nH]c(=O)c(COC(=O)c3ccccn3)cc2c1
Cc1cc(C)cc(C(=O)NCCN2CCOCC2)c1
O=C(NCc1cccnc1)Nc1ccccc1F
COc1ccc(CCNC(=O)c2nn(C)c3c2CSc2ccccc2-3)cc1OC
COc1cccc(N(CC(=O)Nc2cccc(F)c2)S(C)(=O)=O)c1
CCC(=O)N(CCc1ccccc1)Cc1cc2cc(C)ccc2[nH]c1=O
O=C(CSc1nnc(-c2ccoc2)o1)N1CCOCC1
O=C(Nc1ccccc1)c1ccccc1OCc1ccccc1
CCc1oc(-c2ccc(OC)cc2)c(C(=O)OCCCCCO)c1C(C)OCCO (stereo unspecified)
Cc1nn(Cc2ccccc2)c(Cl)c1C(=O)OC1CCOC1=O (stereo unspecified)
COc1ccc(NC(=O)CCCC2CCCCC2)c(OC)c1
COc1ccccc1/C=C/C(=O)NC(=S)N1CCOCC1

Potency, active:
CCCN(CCC)CCNC(=O)c1ccc2c(c1)NC(=O)C(CS(=O)(=O)Cc1cccc(Br)c1)N2 (stereo unspecified) 2.82 µM
CC1=C2C(=O)OC(c3ccoc3)C2(C)CCC1 (stereo unspecified) 25.1 µM
COCCNC(=S)N1CCC(NC(=O)C23CC4CC(CC(C4)C2)C3)CC1 28.2 µM
CCOC(=O)c1ccc(COC(=O)CCc2nc(-c3ccccc3)c(-c3ccccc3)o2)cc1 28.2 µM
COc1cccc(-c2nnc(SCCOc3ccc4c(C)cc(=O)oc4c3)o2)c1 28.2 µM
COc1ccc(Cl)cc1NC(=O)C(C)N1CCc2ccccc21 (stereo unspecified) 28.2 µM
Cn1c(=NC(=O)CSCC(=O)N2CCCCC2)sc2ccccc21 35.5 µM
CCSC1(SCC)N=C(N)C2(C#N)C(c3ccccc3)NC(C)=CC12C#N (stereo unspecified) 15.8 µM
CCOc1ccc(CCNC(=O)c2ccc3c(c2)sc2nc(-c4ccc(F)cc4)cn23)cc1OCC 25.1 µM
COc1cc(OC)cc(-c2cc3nc(C4CCN(C(=O)OC(C)(C)C)CC4)cc(=O)n3[nH]2)c1 25.1 µM
O=C(NCc1ccccn1)c1cc2ccccc2oc1=O 31.6 µM
COc1ccc(C2=Nc3cc(C)ccc3OC2)cc1 28.2 µM
O=c1oc2cc(O)ccc2cc1-c1ccc(F)cc1 14.1 µM
Nc1ccc(-c2nnc(-c3ccc(-c4ccccc4)cc3)o2)cc1 31.6 µM
O=C(Nc1ccc(-c2nnc(-c3ccccc3)o2)cc1)C1CCCO1 (stereo unspecified) 12.6 µM
COc1ccc(CCNC(=O)c2ccc3c(c2)sc2nc(-c4ccc(C)cc4)cn23)cc1OC 3.16 µM
O=C1NCC(Nc2ccccc2)C(=O)N1 (stereo unspecified) 12.6 µM
c1ccc2[nH]c(-c3nc4ccccc4[nH]3)nc2c1 7.08 µM
C=CCn1c(-c2ccc(Cl)cc2)ccc(C#N)c1=O 28.2 µM
FC(F)(F)c1cc(-c2ccco2)nc(NCc2ccc(Cl)cc2)n1 28.2 µM
CN1C(=O)c2ccc(NC(=O)c3c(F)c(F)c(F)c(F)c3F)cc2C1=O 31.6 µM
